Data taken from PubChem BioAssay (NCATS).
Results filed as inconclusive are left out. Entries that show only a call come without a potency. Calls of active or inactive are those of the source. Unless noted, calls come from the whole dose curve; as a rule, active = well fitted inhibition curve with a large enough effect in the repeat runs; inconclusive = weak or mixed curves; inactive = flat fitted curve, though single readings scatter.

tested on: not listed separately; assay: A High-Content qHTS Against Drug Library for the Identification of Small Molecules that Inhibit DYT1 Early Onset Primary Dystonia-Associated Cell Pathology (AID 1645839; calls by dose curve); settings: HEK293 Flp-In EGFP-delE TorsinA, punctate imaging, 48 h; series mostly up to 46.1 µM
Summary of the method: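 Induced EGFP-delE TorsinA cells are imaged after 48 h of compound treatment. Punctate fusion-protein distribution gives the %pathology value, while nuclei counts flag toxicity. Wild-type EGFP-hTOR1A cells define the normal pattern.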
Potency is the fitted concentration of half-maximal effect.

SMILES | Potency
CCCCS(=O)(=O)N[C@@H](Cc1ccc(OCCCCC2CCNCC2)cc1)C(=O)O | inactive
O=c1[nH]c(=O)n([C@H]2CCCO2)cc1F | inactive
NCCCC[C@H](N[C@@H](CCc1ccccc1)C(=O)O)C(=O)N1CCC[C@H]1C(=O)O | inactive
CC(C)(C(=O)c1cccnc1)c1cccnc1 | inactive
COc1cc(/C=C/C(=O)O[C@H]2CC[C@]34C[C@]35CC[C@]3(C)[C@@H]([C@H](C)CCC=C(C)C)CC[C@@]3(C)[C@@H]5CC[C@H]4C2(C)C)ccc1O | inactive
NC(=O)c1cc[n+](CC2=C(C(=O)[O-])N3C(=O)[C@@H](NC(=O)Cc4cccs4)[C@H]3SC2)cc1 | inactive
O=C(O)CCCCC(=O)O | inactive
CCOC(=O)[C@H](CCc1ccccc1)N[C@@H](C)C(=O)N1Cc2ccccc2C[C@H]1C(=O)O | inactive
O=C1[C@H]2CCCC[C@H]2C(=O)N1CCCCN1CCN(c2nsc3ccccc23)CC1 | inactive
NC(CS)C(=O)O (configuration not stated) | inactive
CN(C)CC/C=C1\c2ccccc2Sc2ccc(Cl)cc21 | 12600 nM (active)
OC(CCN1CCCCC1)(c1ccccc1)c1ccccc1 | inactive
C[C@]12CCC(=O)C=C1[C@@H]1C[C@@H]1[C@H]1[C@@H]3[C@@H]4C[C@@H]4[C@@]4(CCC(=O)O4)[C@@]3(C)CC[C@@H]12 | inactive
NC[C@H]1O[C@H](O[C@H]2[C@H](O)[C@@H](O[C@H]3O[C@H](CO)[C@@H](O)[C@H](N)[C@H]3O)[C@H](N)C[C@@H]2N)[C@H](N)[C@@H](O)[C@@H]1O | inactive
O=C(N/N=C/c1ccccc1O)c1ccncc1 | inactive
CCOC(=O)COc1ccc2c(C)c(CCN(CC)CC)c(=O)oc2c1Cl | inactive
NC(CO)(CO)CO | inactive
CC(C)(CO)[C@@H](O)C(=O)NCCCO | inactive
Cc1cccn2c(=O)c(-c3nnn[nH]3)cnc12 | inactive

target: Cytochrome P450 2D6 (Homo sapiens) (UniProt P10635); assay: Cytochrome P450 family 2 subfamily D member 6 (CYP2D6) small molecule antagonists: luciferase biochemical (cell-free) qHTS assay (AID 1645840); settings: P450-Glo CYP2D6 enzyme, luciferin luminescence, 1 h; series mostly up to 57.4 µM; note: nearly all actives have a fitted effect of over 55% in size
Summary of the method: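 P450-Glo CYP2D6 system: proluciferin substrate converted by enzyme to luciferin, read by luminescence proportional to activity. Enzyme-substrate mix with compound 10 min at room temperature, then NADPH regeneration 1 h before detection reagent.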

Cytochrome P450 2D6 (Homo sapiens), sequence (P10635 whole entry, looked up): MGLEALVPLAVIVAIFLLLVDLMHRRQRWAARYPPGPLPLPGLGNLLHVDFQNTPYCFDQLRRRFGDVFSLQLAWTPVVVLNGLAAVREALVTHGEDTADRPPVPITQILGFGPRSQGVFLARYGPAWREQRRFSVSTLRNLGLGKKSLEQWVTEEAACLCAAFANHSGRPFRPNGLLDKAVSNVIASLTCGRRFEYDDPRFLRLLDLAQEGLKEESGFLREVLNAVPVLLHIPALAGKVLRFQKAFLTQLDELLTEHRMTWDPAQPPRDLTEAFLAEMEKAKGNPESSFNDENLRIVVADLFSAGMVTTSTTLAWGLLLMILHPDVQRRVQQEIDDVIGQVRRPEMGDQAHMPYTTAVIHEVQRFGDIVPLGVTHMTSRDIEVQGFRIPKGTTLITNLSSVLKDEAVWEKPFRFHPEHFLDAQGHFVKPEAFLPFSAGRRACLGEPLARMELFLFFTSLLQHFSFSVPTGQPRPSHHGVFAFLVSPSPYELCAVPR

SMILES | Potency
CCCCS(=O)(=O)N[C@@H](Cc1ccc(OCCCCC2CCNCC2)cc1)C(=O)O | inactive
CCCCOc1cc(C(=O)NCCN(CC)CC)c2ccccc2n1 | 8710 nM (active)
O=c1[nH]c(=O)n([C@H]2CCCO2)cc1F | inactive
NCCCC[C@H](N[C@@H](CCc1ccccc1)C(=O)O)C(=O)N1CCC[C@H]1C(=O)O | inactive
CCN(CC)CCOC(=O)C(c1ccccc1)C1CCCCC1 (configuration not stated) | 3090 nM (active)
CC(C)(C(=O)c1cccnc1)c1cccnc1 | inactive
COc1cccc(CCc2ccccc2OCC(CN(C)C)OC(=O)CCC(=O)O)c1 (configuration not stated) | 195 nM (active)
COc1cc(/C=C/C(=O)O[C@H]2CC[C@]34C[C@]35CC[C@]3(C)[C@@H]([C@H](C)CCC=C(C)C)CC[C@@]3(C)[C@@H]5CC[C@H]4C2(C)C)ccc1O | inactive
NC(=O)c1cc[n+](CC2=C(C(=O)[O-])N3C(=O)[C@@H](NC(=O)Cc4cccs4)[C@H]3SC2)cc1 | inactive
CCOC(=O)[C@H](CCc1ccccc1)N[C@@H](C)C(=O)N1Cc2ccccc2C[C@H]1C(=O)O | inactive
CCCCCCc1ccc(O)cc1O | 4900 nM (active)
O=C1[C@H]2CCCC[C@H]2C(=O)N1CCCCN1CCN(c2nsc3ccccc23)CC1 | 12300 nM (active)
NC(CS)C(=O)O (configuration not stated) | inactive
CN(C)CC/C=C1\c2ccccc2Sc2ccc(Cl)cc21 | 1230 nM (active)
CN1CCC(=C2c3ccccc3Sc3ccccc32)CC1 | 1380 nM (active)
OC(CCN1CCCCC1)(c1ccccc1)c1ccccc1 | 617 nM (active)
O=c1[nH]c(=O)n([C@H]2C[C@H](O)[C@@H](CO)O2)cc1C(F)(F)F | inactive
CN(C(=O)CN(CCO)CC(=O)N(C)C(C)(C)Cc1ccccc1)C(C)(C)Cc1ccccc1 | 1380 nM (active)
CCN(CC)C(=O)/C(C#N)=C/c1cc(O)c(O)c([N+](=O)[O-])c1 | inactive
COc1ccc(CN2CCN(C(c3ccc(F)cc3)c3ccc(F)cc3)CC2)c(OC)c1OC | 2190 nM (active)
COC(=O)C1=C(C)NC(C)=C(C(=O)O[C@@H]2CCCN(Cc3ccccc3)C2)[C@@H]1c1cccc([N+](=O)[O-])c1 | 6920 nM (active)
NC[C@H]1O[C@H](O[C@H]2[C@H](O)[C@@H](O[C@H]3O[C@H](CO)[C@@H](O)[C@H](N)[C@H]3O)[C@H](N)C[C@@H]2N)[C@H](N)[C@@H](O)[C@@H]1O | inactive
CC(C)C[C@H]1C(=O)N2CCC[C@H]2[C@]2(O)O[C@](NC(=O)[C@@H]3C=C4c5cccc6[nH]c(Br)c(c56)C[C@H]4N(C)C3)(C(C)C)C(=O)N12 | inactive
